# In all, about 52,000 compounds went through this assay and about 4,300 (8.3%) were called active. Many of the other results were omitted from the sample, so actives are more common in it than they were. A number with no mark means an inactive call. No stated cut-off is given here; in the data, active means survival mostly below about 52% (no sharp cut-off); inactive means mostly above about 56%.
# Test system: DeltatarO mutant
# Test: S. aureus survival, RN4220 and DeltatarO strains – OD600, teichoic acid synthesis inhibitors, primary screen (AID 463173)
# Conditions: S. aureus RN4220 wild type/DeltatarO growth, OD600, 18 h, active compounds read low, screened at 18.75 µg/mL (by protocol)
row,SMILES,survival
1,COc1cccc(N2CCN(C(=O)Cn3c(-c4cccs4)cc4ccccc43)CC2)c1,104%
2,Cc1cccc(-c2nc3c4ccccc4nc(NCc4ccccc4Cl)n3n2)c1,138%
3,CNS(=O)(=O)c1cn(CC(=O)Nc2ccc(OC)c(Cl)c2)cc1S(=O)(=O)NC,74%
4,Cc1oc2ncn(C)c(=O)c2c1C(=O)Nc1ccccn1,102%
5,COC(=O)c1ccccc1NC(=O)CN1C(=O)COc2ccccc21,69%
6,CC(C)CCNC(=O)c1ccc(Cn2c(SCC(N)=O)nc3ccccc3c2=O)cc1,46% (active)
7,CC1CCN(c2nc(-c3ccc(Br)cc3)nc3ccccc23)CC1,82%
8,Cc1ccccc1-c1nnc(SCC(=O)N2CCCc3ccccc32)o1,9% (active)
9,CCc1c(C)c2ccc(O)c(CN3CCN(c4ccc(OC)cc4)CC3)c2oc1=O,55%
10,COC(=O)C1CCN(S(=O)(=O)c2cc3c4c(c2)CC(=O)N4CCC3)CC1,37% (active)
11,Cc1ccc(C)c(N2CCN(CCCNC(=O)Nc3ccc(Cl)cc3)CC2)c1,-5% (active)
12,CCOC(=O)c1c(NC(=O)Cn2nnc3ccccc32)sc2c1CCC(C)C2 (stereo unspecified),64%
13,CCCn1c2ccccc2c2cnn(CC(=O)NCCc3ccc(C)cc3)c(=O)c21,128%
14,Cc1cc(C)cc(NC(=O)C2CCN(c3nc4ccccc4nc3C(F)(F)F)CC2)c1,93%
15,Cc1csc2nc(COC(=O)c3cccc(NC(=O)c4cccc(Cl)c4)c3)cc(=O)n12,17% (active)
16,CCOc1ccc(CCNC(=O)c2oc(=O)c3ccccc3c2-c2ccc(C)cc2)cc1OCC,70%
17,Cc1oc(-c2cccc(Cl)c2)nc1CN1CCC(C(=O)NCc2ccc(F)cc2)CC1,124%
18,CCCN(CCC)CCCNC(=O)Cn1ncc2c3ccccc3n(Cc3ccccc3F)c2c1=O,129%
19,CCOc1ccc(NC(=O)c2cnn3c2NC(c2ccccc2)=CC3c2cccc(OC)c2OC)cc1 (stereo unspecified),62%
20,CC(C)c1ccc(NC(=O)CS(=O)(=O)c2cccc3nsnc23)cc1,78%
21,CCOc1ccc(NC(=O)CC2Nc3cccc4cccc(c34)NC2=O)cc1 (stereo unspecified),37% (active)
22,COc1cccc(CNC(=O)c2ccc3c(Cl)c4c(nc3c2)CCCC4)c1,49% (active)
23,Cc1ccc(-c2cc(C(=O)Oc3ccccc3)c3cccc(C)c3n2)cc1,50%

row,SMILES,survival
1,Cc1c(-c2ccccc2)nc2c(Cl)cccc2c1C(=O)OCC(=O)c1ccc(F)cc1,75%
2,COC(=O)c1c(NC(=O)/C=C/c2ccc(OC)c(OC)c2)sc2c1CCC2,51%
3,COc1cc(O)ccc1-c1nc2cc(C)ccn2c1Nc1ccccc1C,69%
4,CCCCCn1c(=O)[nH]c2cc(C(=O)N3CCN(c4cccc(Cl)c4)CC3)ccc2c1=O,71%
5,N#CC1=C2SCN(C3CCCCC3)CN2C(=O)CC1c1ccc(Cl)cc1 (stereo unspecified),91%
6,CC(C)(C)C(=O)Nc1cccc(C(=O)OCc2cc(=O)n3nc(C4CCCCC4)sc3n2)c1,124%
7,O=c1sc2ccccc2n1CCc1ccccc1,104%
8,CCc1ccc(NC(=O)c2sc3nc(C)cc(C)c3c2NC(=O)c2ccccc2OC)cc1,69%
9,O=C(OCCN1CCOCC1)c1ccccc1,88%
10,Cc1ccc(CNC(=O)CCC(=O)N2CCSc3ccccc32)cc1,113%
11,CCC(C(=O)Nc1cc(-c2nc3cccnc3s2)ccc1C)c1ccccc1 (stereo unspecified),37% (active)
12,O=C(CSc1nc2c(oc3ccccc32)c(=O)n1-c1ccccc1)Nc1ccc(F)c(Cl)c1,86%
13,COc1cccc(C(C(=O)NCc2ccccc2)N(C(=O)Cn2nnc3ccccc32)c2cccc(C(C)=O)c2)c1 (stereo unspecified),44% (active)
14,O=C(/C=C/c1cn(CC(O)CN2CCCCCC2)c2ccccc12)c1ccccc1 (stereo unspecified),49%
15,Cc1c(NC(=O)c2cccc3c(Cl)cccc23)cccc1-c1nc2ccccc2o1,63%
16,O=C(Nc1ccc(F)cc1)[C@@H](c1ccccc1)N1Cc2ccccc2C1=O,38% (active)
17,COc1ccc(S(=O)(=O)N(CCc2ccccc2)CC(=O)Nc2cc(Cl)ccc2C)cc1,58%
18,CCc1c(C)sc2c1CCN(Cc1cccc(OC)c1)C2c1ccccc1 (stereo unspecified),60%
19,Cc1ccc(CNC(=O)CCN2C(=O)C(C)Oc3ccc(C)cc32)cc1 (stereo unspecified),128%
20,Cc1cc(C)n2c(Nc3ccccc3C)c(-c3cccs3)nc2n1,84%
21,Cc1csc2nc(COC(=O)c3cccc(NC(=O)COc4ccc(Cl)cc4)c3)cc(=O)n12,94%
22,COc1cccc2cc(-c3cn4c(n3)sc3cc(F)ccc34)c(=O)oc12,60%
23,COc1ccccc1CNS(=O)(=O)c1ccc2c(c1)NC(=O)CC(=O)N2,89%

row,SMILES,survival
1,Cc1ccc(N2C(=O)CCSC23C(=O)N(Cc2ccccc2)c2ccccc23)cc1 (stereo unspecified),89%
2,Cn1c(SCCC(=O)O)nc2ccccc21,83%
3,CCOc1ccc(-c2cc(C(=O)NCc3ccccc3Cl)c3ccccc3n2)cc1,89%
4,COc1cc(/C=C/c2nc(C#N)c(N3CCN(C)CC3)o2)cc(OC)c1OC,73%
5,COc1ccc(Cl)cc1NC(=O)CSC1=Nc2ccccc2C2=NC(CC(=O)NCc3ccc4c(c3)OCO4)C(=O)N12 (stereo unspecified),87%
6,Oc1ccc(-c2nc3ccc(Cl)cn3c2Nc2ccc(Cl)cc2)cc1,16% (active)
7,O=S(=O)(Nc1cccc(-c2ccc(N3CCCCCC3)nn2)c1)c1ccc(F)cc1,79%
8,COc1cccc(/C=N/NC(=O)CSCc2ccccc2)c1O,69%
9,COc1ccccc1NC(=O)c1ccccc1NC(=O)c1ccccc1,20% (active)
10,Oc1c(C(c2ccc(Cl)cc2Cl)N2CCCC2)sc2nc(-c3ccco3)nn12 (stereo unspecified),68%
11,COc1cc(NC(=O)c2c(C)nn(-c3ccc(F)cc3)c2-n2cccc2)cc(OC)c1,78%
12,CCc1ccc(-c2nc(CSCC(=O)N3CCN(c4ccc(F)cc4)CC3)c(C)o2)cc1,73%
13,CN1CCN(C(c2ccccc2Cl)c2sc3nc(-c4ccco4)nn3c2O)CC1 (stereo unspecified),131%
14,Cc1oc(-c2ccc(Cl)cc2)nc1Cn1c(=O)cc(C)c2c(C)nn(-c3cccc(F)c3)c21,82%
15,O=C(O)CCc1ccc(-c2ccc(Br)cc2)n1-c1ccccc1O,64%
16,CCOc1cc(NC(=S)NCCCN2CCOCC2)c(OCC)cc1NC(=O)C1CC1,94%
17,O=C(Cn1c(=O)n(-c2ccccc2)c(=O)c2ccc(C(=O)NCc3ccc4c(c3)OCO4)cc21)Nc1ccc(Br)cc1,79%
18,O=C(NCc1ccco1)C(c1ccccc1)N(CCc1ccccc1)C(=O)Cn1nnc2ccccc21 (stereo unspecified),99%
19,Cc1cccc(OC(=O)c2cc(-c3ccc4c(c3)OCCO4)on2)c1,-2% (active)
20,CC(C)CC(C(N)=O)N1C(=O)c2ccccc2C1=O (stereo unspecified),84%
21,COc1ccc(/C=C\c2onc(C)c2S(=O)(=O)N2CCC(C(=O)Nc3ccc(Cl)cc3)CC2)cc1,65%
22,COc1ccc(NC(=O)CN2C(=O)C(c3ccccc3)=NC23CCC(C)CC3)cc1Cl (stereo unspecified),73%
23,COc1cc(Nc2ncc3c(n2)CCN(Cc2cc(F)cc(F)c2)C3)cc(OC)c1,67%

row,SMILES,survival
1,COc1ccc(-c2nc3c(c(SCC(=O)N4CCCCC4)n2)Cc2cc(C)ccc2O3)cc1,84%
2,CCc1cccc(NC(=O)CCC(=O)N2CCSc3ccccc32)c1,57%
3,O=C(CNS(=O)(=O)c1ccc(Cl)cc1)NC1CCCC1,67% (active)
4,O=C(CS(=O)(=O)c1cccc2nsnc12)Nc1ccccc1Cl,71%
5,CC1CCN(Cc2c(O)ccc3c(=O)c(-c4ccc(Cl)cc4)c(C(F)(F)F)oc23)CC1,60%
6,Cc1c(Cl)cccc1NC(=O)CN(CCc1ccccc1)S(=O)(=O)c1ccccc1,49%
7,CCC(CC)C(=O)N1CCc2cc(OC)c(OC)cc2C1COc1ccc2c(C)cc(=O)oc2c1 (stereo unspecified),83%
8,Cc1ccc(C)c(N2CCN(C3(c4ccccc4)C(=O)c4ccccc4C3=O)CC2)c1,98%
9,CC1CCN(c2nc3ccccc3nc2SCC(=O)Nc2ccccc2C(C)C)CC1,-1% (active)
10,Cc1ccc(NC(=O)Cc2coc3ccc(C(C)C)cc23)cc1Cl,37% (active)
11,Cc1nc2c(C(=O)NC(C)c3ccccc3)cnn2c(C)c1Cc1ccccc1 (stereo unspecified),72%
12,Cc1ccc(C)c(CN2C(=O)c3ccccc3S(=O)c3ccc(C(=O)N(C)Cc4ccccc4)cc32)c1 (stereo unspecified),78%
13,Cc1cccc(CC(=O)N2CC(=O)Nc3ccc(F)cc3C2c2ccccc2)c1 (stereo unspecified),53% (active)
14,Cc1ccc(C2=CC(c3ccc(Cl)cc3)n3nc(-c4ccc(C)cc4)nc3N2)cc1 (stereo unspecified),44%
15,CN1CCN(C(=O)c2ccccc2C(=O)O)CC1,96%
16,O=C(Nc1ccc(Cl)cc1)C1CCC(CNS(=O)(=O)c2ccc(Br)s2)CC1 (stereo unspecified),86%
17,CCOC(=O)c1ccc(-c2ccc(C=C(C#N)C#N)o2)cc1,87%
18,CCOc1ccc(-n2c(=O)c3c4c(sc3n(CC(=O)NC(C)CC)c2=O)CCC4)cc1 (stereo unspecified),142%
19,CC1CCN(S(=O)(=O)c2ccc(NC(=O)CSc3nnnn3C)cc2)CC1,97%
20,CC(C)Nc1ccc(-c2nc(-c3ccccn3)no2)cc1[N+](=O)[O-],38% (active)
21,CC(C)Oc1ccc(CNC(=O)C2=Cc3ccccc3OC2)cc1,67%
22,COc1ccc(Cl)cc1NC(=O)c1sc2nc3n(c(=O)c2c1C)CCC3,76%
